# From PubChem BioAssay AID2597 (National Center for Advancing Translational Sciences (NCATS), 2010)
# Records with an inconclusive call do not appear. Where a call stands in place of a potency, no number is given. The source made the active and inactive calls. Calls come from the whole dose curve; as a rule, active = well fitted curve in the direction sought with a large enough effect; inconclusive = small, poorly fitted or top-dose-only effect, or effect the other way, or another doubt; inactive = no such curve, though single readings can be large or run the other way.
# Molecular target: Lysosomal acid glucosylceramidase (Homo sapiens) (UniProt P04062)
# Sequence (P04062 whole entry N409S): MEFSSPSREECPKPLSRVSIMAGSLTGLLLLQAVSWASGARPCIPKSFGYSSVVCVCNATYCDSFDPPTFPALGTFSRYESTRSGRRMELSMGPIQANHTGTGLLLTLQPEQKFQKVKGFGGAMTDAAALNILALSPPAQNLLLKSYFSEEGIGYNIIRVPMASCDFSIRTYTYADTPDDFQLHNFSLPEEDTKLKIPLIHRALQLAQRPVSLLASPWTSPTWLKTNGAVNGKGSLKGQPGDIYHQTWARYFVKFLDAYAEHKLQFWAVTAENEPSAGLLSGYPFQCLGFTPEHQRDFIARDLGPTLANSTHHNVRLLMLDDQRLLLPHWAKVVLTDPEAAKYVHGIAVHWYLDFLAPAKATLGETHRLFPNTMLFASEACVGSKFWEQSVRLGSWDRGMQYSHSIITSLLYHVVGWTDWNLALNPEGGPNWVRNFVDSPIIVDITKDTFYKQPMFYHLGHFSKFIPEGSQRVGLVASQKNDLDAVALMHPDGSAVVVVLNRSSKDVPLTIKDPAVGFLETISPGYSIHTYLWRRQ
# Assay: qHTS Assay for Inhibitors and Activators of N370S glucocerebrosidase as a Potential Chaperone Treatment of Gaucher Disease: Purified N370S Glucocerebrosidase
# Conditions: purified N370S GC, 4-MU-glucoside fluorescence, 40 min; series mostly up to 76.9 µM
# Description: NIH Chemical Genomics Center [NCGC] NIH Molecular Libraries Probe Production Centers Network [MLPCN] MLPCN Grant: MH086442-01 Assay Submitter (PI): Wei Zheng Glucocerebrosidase (GC) catalyzes the hydrolysis of beta-glucocerebroside to glucose and ceramide in lysosomes. Mutations in the glucocerebrosidase gene result in Gaucher disease, an autosomal recessive lysosomal storage disorder. Many of the mutations encountered in patients with Gaucher disease are missense alterations that may cause misfolding, decreased stability and/or mistrafficking of this lysosomal protein. […] These inhibitors include iminosugar analogs and three non-iminosugar inhibitors identified from a previous HTS of 62,000 compounds with the wild type recombinant enzyme. However, the enhancement of enzyme activity by the chaperone action of an enzyme inhibitor must be balanced against the direct inhibition of the enzyme. An enzyme activator could also function as a chaperone by binding to the enzyme and helping to correct its misfolding and mistrafficking. While activators for GC have not yet been identified, they may have better therapeutic potential than inhibitors. Therefore the discovery and development of chemical activators may provide a new strategy for the chaperone therapy. We have optimized a new assay using N370S mutant GC derived from the spleen of a Gaucher patient. […] In addition, the MLPCN compound library has expanded, which increases the chance of finding new and better probes. This assay characterizes compound activity using purified mutant enzyme instead of tissue homogenate. Compound activity differences may be due to the absence of endogenous cofactors found in tissue homogenate.
# NCGC Assay Protocol Summary: This is a fluorogenic enzyme assay with 4-methylumbelliferyl-beta-D-glucopyranoside as the substrate and purified N370S glucocerebrosidase as the enzyme preparation. Upon the hydrolysis of this fluorogenic substrate, the resulting product, […] which can be detected by a standard fluorescence plate reader. Data were normalized to the controls for basal activity (without enzyme) and 100% activity (with enzyme). The AC50 values were determined from concentration-response data modeled with the standard Hill equation. Assay buffer: 50 mM citric acid (titrated with potassium phosphate to pH 5.0), 100 mM potassium chloride, 10 mM sodium chloride, 1 mM magnesium chloride, 0.01% Tween-20. 1536-well assay protocol: (1) Add 2 ul/well of glucocerebrosidase enzyme solution (5 nM final) (2) Add 23 nL compounds in DMSO solution. The final titration was 0.5 nM to 58 uM. (3) Add 2 ul of substrate (1 mM final) (4) Incubate at 37C for 40 min. (5) Add 2 ul stop solution (1M NaOH and 1M Glycine mixture, pH 10) (6) Detect the assay plate in a ViewLux plate reader (PerkinElmer) with Ex=365 nm and Em=440nm. Keywords: Glucocerebrosidase, beta-glucosidase, Gaucher Disease, pharmacological chaperone, chaperone therapy, high throughput screening, glucocerebrosidase inhibitor, MLSMR, MLSCN, NIH Roadmap, qHTS and NCGC
row,SMILES,Potency
1,O=S(=O)(c1ccc2c(c1)OCCO2)N1CCN(c2nc(-c3cccs3)nc3ccccc23)CC1,inactive
2,O=S(=O)(c1ccccc1C(F)(F)F)N1CCN(c2nc(-c3cccs3)nc3ccccc23)CC1,inactive
3,O=S(=O)(c1ccc(F)cc1)N1CCN(c2nc(-c3ccccc3)nc3cc(Cl)ccc23)CC1,inactive
4,S=C(NCCCc1cnc[nH]1)NCCCN(Cc1ccc(Cl)c(Cl)c1)c1ccc(Br)cn1,2.51 µM (active)
5,Cc1cc(C)cc(N(CC(=O)NC2CCCCCC2)S(=O)(=O)c2c(C)[nH]c(=O)[nH]c2=O)c1,1.58 µM (active)
6,O=S(=O)(c1cccs1)N1CCN(c2nc(-c3cccs3)nc3ccccc23)CC1,inactive
7,O=S(=O)(c1ccc(F)cc1)N1CCN(c2nc(-c3ccc(F)cc3)nc3cc(Cl)ccc23)CC1,inactive
8,O=S(=O)(c1ccc(Cl)cc1)N1CCN(c2nc(-c3cccs3)nc3ccccc23)CC1,inactive
9,c1csc(-c2nc(NCC3CCCO3)c3ccccc3n2)c1 (centres undefined),inactive
10,O=S(=O)(c1cccc(C(F)(F)F)c1)N1CCN(c2nc(-c3cccs3)nc3cc(Cl)ccc23)CC1,inactive
11,O=S(=O)(c1ccc2c(c1)OCCO2)N1CCN(c2nc(-c3ccccc3)nc3ccccc23)CC1,inactive
12,O=S(=O)(c1ccc(Cl)cc1)N1CCN(c2nc(-c3ccc(Cl)cc3)nc3ccccc23)CC1,inactive
13,Cc1ccc(S(=O)(=O)N2CCN(c3nc(-c4ccc(F)cc4)nc4cc(Cl)ccc34)CC2)cc1,inactive
14,COc1ccc(S(=O)(=O)N2CCN(c3nc(-c4cccs4)nc4ccccc34)CC2)cc1,inactive
15,O=S(=O)(c1ccccc1Cl)N1CCN(c2nc(-c3cccs3)nc3ccccc23)CC1,inactive
16,O=S(=O)(c1cccc2ccccc12)N1CCN(c2nc(-c3cccs3)nc3ccccc23)CC1,inactive
17,O=S(=O)(c1ccccc1)N1CCN(c2nc(-c3ccc(F)cc3)nc3cc(Cl)ccc23)CC1,inactive
18,O=S(=O)(c1ccc(Cl)cc1)N1CCN(c2nc(-c3cccc(Br)c3)nc3ccccc23)CC1,inactive
19,OCCNc1nc(-c2cccs2)nc2ccccc12,inactive
20,COc1ccc(-c2nc(N3CCN(S(=O)(=O)c4ccc(F)cc4)CC3)c3ccccc3n2)cc1,inactive

row,SMILES,Potency
1,O=C(c1ccc2c(c1)OCCO2)N1CCN(c2nc(-c3cccs3)nc3ccccc23)CC1,inactive
2,O=S(=O)(c1ccc2ccccc2c1)N1CCN(c2nc(-c3cccs3)nc3ccccc23)CC1,inactive
3,O=S(=O)(c1ccc(F)cc1)N1CCN(c2nc(-c3cccs3)nc3cc(Cl)ccc23)CC1,inactive
4,NS(=O)(=O)c1ccc(S(=O)(=O)N2CCN(c3nc(-c4cccs4)nc4ccccc34)CC2)cc1,inactive
5,COc1ccc(-c2nc(N3CCN(S(=O)(=O)c4ccccc4)CC3)c3ccccc3n2)cc1,inactive
6,Cc1ccccc1S(=O)(=O)N1CCN(c2nc(-c3cccs3)nc3ccccc23)CC1,inactive
7,O=S(=O)(c1ccc(Cl)cc1)N1CCN(c2nc(-c3ccc(F)cc3)nc3cc(Cl)ccc23)CC1,inactive
8,N#Cc1ccc(S(=O)(=O)N2CCN(c3nc(-c4cccs4)nc4ccccc34)CC2)cc1,inactive
9,Cc1ccc(S(=O)(=O)N2CCN(c3nc(-c4cccs4)nc4ccccc34)CC2)cc1,inactive
10,COc1ccc(-c2nc(N3CCN(S(=O)(=O)c4ccc(C)cc4)CC3)c3ccccc3n2)cc1,inactive
11,COc1cccc(S(=O)(=O)N2CCN(c3nc(-c4cccs4)nc4ccccc34)CC2)c1,inactive
12,CC(C)(C)C(=O)OCCNc1nc(-c2ccccc2)nc2ccccc12,8.91 µM (active)
13,O=S(=O)(Cc1ccccc1)N1CCN(c2nc(-c3cccs3)nc3ccccc23)CC1,inactive
14,O=S(=O)(c1ccc(Cl)cc1)N1CCN(c2nc(Nc3cc(Cl)ccc3O)nc3ccccc23)CC1,14.1 µM (active)
15,Cc1cccc(S(=O)(=O)N2CCN(c3nc(-c4cccs4)nc4ccccc34)CC2)c1,inactive
16,O=S(=O)(c1ccc(F)cc1)N1CCN(c2nc(-c3cccc(Br)c3)nc3ccccc23)CC1,inactive
17,Cc1ccc(-c2nc(N3CCN(S(=O)(=O)c4ccc(F)cc4)CC3)c3ccc(Cl)cc3n2)cc1,inactive
18,CC(C)(C)c1ccc(S(=O)(=O)N2CCN(c3nc(-c4cccs4)nc4ccccc34)CC2)cc1,inactive
19,CC(C)C(C)NC(=O)CSc1nc2scc(-c3ccco3)c2c(=O)n1-c1ccccc1 (centres undefined),inactive
